In all, about 210,000 compounds went through this assay and about 5,900 (2.8%) were called active. A call without a number means that no potency is given here. Roughly 5% stayed inconclusive and do not appear here. Calls follow the shape of the dose curve; as a rule, active = well fitted activation curve with a large enough effect; inconclusive = small, poorly fitted or top-dose-only effect; inactive = no such curve, though single readings can be large or run the other way. This excerpt belongs to a sample that is enriched for actives.
Potency is read from the fitted curve at half-maximal effect.

The nature of the experiment: qHTS Assay for Enhancers of SMN2 Splice Variant Expression. Also: nearly all actives have a fitted effect of over 55% in size. The following applies: HEK293 SMN2-luciferase splicing reporter, luminescence, 30-36 h; series mostly up to 46.1 µM. The method in brief: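 HEK293 cells carry an SMN2 […]–luciferase reporter in which exon 7 inclusion puts luciferase in frame. Cells were plated 10-12 h before compound addition, then incubated 30-36 h at 37C. ONE-Glo luminescence was read; sodium butyrate at 4.5 mM final served as control.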
For orientation: In qHTS, concentration-response curves come from the screen itself.
Regarding `COC(=O)CCC(=O)N1CCCC(CO)(Cc2ccccc2)C1` (configuration not stated), the Potency is 14.1 µM (active).

As for `Cc1cc(-c2n[nH]c(=S)n2/N=C/C(Br)=C/c2ccccc2)n[nH]1`, the Potency entry is “inactive”.

In the case of `CCOC(=O)c1nnn(CC(=O)NC(=O)Nc2ccccc2F)c1C(=O)OCC`, the Potency entry is “inactive”.

`CCc1nn(CC(=O)N2CCN(c3cccc(C(F)(F)F)c3)CC2)c(=O)c2cc3occc3n12`: the Potency result was “inactive”.

Consider `CCC(=O)N1N=C(c2ccc(OC)cc2)CC1c1cn(-c2ccccc2)nc1-c1cccs1` (configuration not stated), for which the Potency entry was “inactive”.

As for `COc1cccc(C(=O)c2sc3nc(-c4ccccc4)cc(C(F)(F)F)c3c2N)c1`, the Potency result was “inactive”.

Turning to `O=C(COc1ccccc1)N1CCc2ccccc2C1`, the Potency entry was “inactive”.

Consider `Cc1oc(-c2ccccc2F)nc1CN1CCC(C(=O)NCCc2ccc(Cl)cc2)CC1`, for which the Potency result was “inactive”.

On to `COc1cc2[nH]c(=O)n(Cc3ccc(C(=O)NCc4ccc(C)cc4)cc3)c(=O)c2cc1OC`, for which the Potency result was “inactive”.

Consider `CCOC(=O)c1sc(NC(=O)COc2ncnc3ccccc23)c(C(=O)OCC)c1C`, for which the Potency entry was “inactive”.

For the molecule `COc1ccc(S(=O)(=O)NCCSc2nnnn2-c2ccccc2)cc1`, the Potency result was “inactive”.

Regarding `NC(=O)CSc1nc2c(oc3ccccc32)c(=O)n1Cc1ccccc1`, the Potency result is “inactive”.

As for `Cc1ccc(-c2cc(-c3coc4ccccc4c3=O)c3c(n2)-c2cc(Cl)ccc2OC3)cc1`, the Potency result is “inactive”.

Take `Cc1c(NC(=O)Nc2ccccc2)cccc1[N+](=O)[O-]`: the Potency entry is “inactive”.

`Cn1c(=O)c2c(-c3ccccc3Br)n(Cc3ccccc3)cc2n(C)c1=O`: the Potency result was “inactive”.

Consider `CCOc1ccc(-c2n[nH]c3c2C(c2ccccc2OC)N(c2ccc(Br)cc2)C3=O)cc1` (configuration not stated), for which the Potency result is “inactive”.

For the molecule `O=[N+]([O-])c1cc(Br)c(O)c(/C=N/Nc2nc3ccccc3s2)c1`, the Potency result was “inactive”.

Consider `CCc1ccc2oc(-c3ccc(NC(=O)c4cc5ccccc5o4)cc3)nc2c1`, for which the Potency entry was “inactive”.

With `c1ccc(-c2ccccc2OCCN2CCCCC2)cc1`, the Potency entry is “inactive”.

Regarding `CCOC(=O)c1c(NC(=O)c2ccc(N3CCOCC3)c([N+](=O)[O-])c2)sc(C)c1C`, the Potency entry is “inactive”.

Regarding `COc1ccc2c(c1)CCc1c(C(=O)Nc3c(C)n(C)n(-c4ccccc4)c3=O)noc1-2`, the Potency result is “inactive”.

Turning to `CC(C)c1ccc2oc(-c3cc(NC(=O)c4cccs4)ccc3Cl)nc2c1`, the Potency result is “inactive”.

As for `O=C(NCCc1ccccc1)c1ccc(OCCOc2ccccc2)cc1`, the Potency entry was “inactive”.

As to `CCS(=O)(=O)c1nc(S(=O)(=O)c2ccc(C)cc2)c(NCc2ccc(Cl)cc2)s1`, the Potency result is “inactive”.

On to `Cc1occc1C(=O)Nc1nnc(C2CCCCC2)s1`, for which the Potency result is “inactive”.

On to `CCN(CC)C(=O)CSc1ncnc2c1cnn2-c1ccccc1`, for which the Potency result is “inactive”.

With `COc1cc(CNCCSc2nnnn2C)ccc1OCc1ccc(Cl)cc1Cl`, the Potency result was “inactive”.

`CN1CCN(c2ccc(NC(=O)c3ccc4c(c3)OCCO4)cc2Cl)CC1`: the Potency is 14.1 µM (active).

Consider `CC(C)=C(NC(=O)c1ccccc1)C(=O)N/N=C(\C)c1ccccc1O`, for which the Potency entry was “inactive”.

In the case of `COC(=O)c1c(NC(=O)c2ccc(Cl)c(Cl)c2)sc2c1CCCC2`, the Potency result is “inactive”.

In the case of `Cc1occc1C(=O)N1CCCc2ccccc21`, the Potency entry was “inactive”.

In the case of `COc1cc(OC)cc(-c2nc3nc(C)c(CCC(=O)Nc4ccc(C)cc4)c(C)n3n2)c1`, the Potency entry was “inactive”.

In the case of `COc1ccc(CCN2C(=O)c3oc4cc(C)cc(C)c4c(=O)c3C2c2ccccc2F)cc1OC` (configuration not stated), the Potency result is “inactive”.

Regarding `CCC1=Nc2cc(C(=O)NCC(C)c3ccccc3)ccc2Sc2ccc(C)cc21` (configuration not stated), the Potency result is “inactive”.

For the molecule `COc1ccc(Nc2ncc(C(=O)Nc3cc(C)ccc3OC)c3ccccc23)cc1`, the Potency result is “inactive”.

In the case of `O=C(CC1Oc2ccccc2NC1=O)NCc1ccc(F)cc1` (configuration not stated), the Potency result was “inactive”.

On to `COc1cc(Nc2nc(-c3ccc(OC)c(OC)c3)nc3ccccc23)cc(OC)c1`, for which the Potency entry was “inactive”.

On to `CCOC(=O)c1c(C)oc2ccc(N(C(=O)c3ccncc3)S(=O)(=O)c3ccc(CC)cc3)cc12`, for which the Potency result was “inactive”.

With `Cc1ccc(C(=O)Cc2nnc(C)s2)cc1`, the Potency is 12.6 µM (active).

Turning to `CNC(=S)N/N=C/c1ccc(OCc2ccccc2)c(Br)c1`, the Potency result was “inactive”.

Take `COc1ccc(Cl)cc1C(=O)NCc1cn(C)nc1C`: the Potency entry is “inactive”.

As for `Cn1c(=O)c2sccc2n2c(CCC(=O)NCc3ccccc3Cl)nnc12`, the Potency entry is “inactive”.

In the case of `COc1ccc(-c2csc(-c3c(N)c(C(=O)c4ccc(OC)c(OC)c4)n4ccccc34)n2)cc1`, the Potency result is “inactive”.

On to `CCCCCn1c(=O)[nH]c2cc(C(=O)Nc3cc(C)cc(C)c3)ccc2c1=O`, for which the Potency result is “inactive”.

In the case of `Cc1cc(C)cc(NC(=O)Cc2csc(C)n2)c1`, the Potency entry was “inactive”.

As for `O=C(OC1CCOC1=O)c1ccc(-c2nc3ccccc3s2)s1` (configuration not stated), the Potency was 12.6 µM (active).

For the molecule `Cc1nn2cc(-c3ccc(Cl)cc3)cnc2c1Br`, the Potency is 3.55 µM (active).

Regarding `CN(CC(=O)Nc1cccc(C(F)(F)F)c1)S(=O)(=O)c1cccs1`, the Potency result was “inactive”.

As to `Cc1ccc(C)c(N2CCN(Cc3nnc(-c4ccccc4)o3)CC2)c1`, the Potency entry is “inactive”.

For the molecule `COc1cc(C(=O)N(Cc2ccc(C(C)C)cc2)C2CCS(=O)(=O)C2)cc(OC)c1OC` (configuration not stated), the Potency result was “inactive”.

As to `Cc1ccccc1NC(=O)Cn1c(=O)n(CCCCC(=O)NCc2ccccc2Cl)c(=O)c2ccccc21`, the Potency result was “inactive”.

For `Cc1c(N=Nc2ccc(N(C)C)cc2)c(=O)n(-c2ccccc2)n1C`, the Potency was 10 µM (active).

Regarding `CSCCC(NS(=O)(=O)c1ccc2c(c1)oc(=O)n2C)C(=O)NCc1ccccc1` (configuration not stated), the Potency entry was “inactive”.

For `Cc1ccc(N/N=C2\COC(C)(C)CC2=O)cc1`, the Potency was 11.2 µM (active).

Regarding `CC(=O)N1CCc2cc(S(=O)(=O)NC(Cc3ccccc3)C(=O)NCc3ccc(C)cc3)ccc21` (configuration not stated), the Potency entry was “inactive”.

Consider `O=C(Nc1cccc(S(=O)(=O)Nc2ccc(Cl)cc2)c1)c1ccc2c(c1)OCCO2`, for which the Potency entry is “inactive”.

Regarding `Cn1c(C(=O)N2CCC(C(=O)N3CCN(c4ccccc4)CC3)CC2)cc2sccc21`, the Potency entry was “inactive”.

Turning to `CCOC(=O)c1ccc(NC(=O)CC2C(=O)N(c3ccccc3)C(=O)N2Cc2cccs2)cc1` (configuration not stated), the Potency result is “inactive”.

With `CCCn1c(C)cc(/C=C(\C#N)C(=O)OCC(=O)Nc2cc(OC)c(OC)c(OC)c2)c1C`, the Potency was 14.1 µM (active).

As for `Cc1nn(-c2nc(-c3ccccc3)cc(C(F)(F)F)n2)c(C)c1Cl`, the Potency result is “inactive”.

As to `COc1ccc(NC(=O)c2ccco2)cc1NC(=O)c1ccc(C#N)cc1F`, the Potency result is “inactive”.

`Cc1ccc(-c2noc(CSc3nnc(-c4cccs4)n3C)n2)cc1`: the Potency entry was “inactive”.

As for `COc1ccccc1-c1cc2nc(C)c(CCC(=O)NC3CCCCC3)c(C)n2n1`, the Potency result was “inactive”.

Regarding `CC(C)(C)NC(=O)CSC(=Nc1ccccc1F)NC#N`, the Potency is 20 µM (active).

With `Cc1ccc(S(=O)(=O)N(NC2=NS(=O)(=O)c3ccccc32)C(=O)c2ccccc2)cc1`, the Potency entry was “inactive”.

As for `CCN(CC)S(=O)(=O)c1cc(C(=O)Nc2ccccn2)ccc1C`, the Potency is 22.4 µM (active).

`O=c1oc2ccccc2cc1-c1cn(-c2ccccc2)c(=S)[nH]1`: the Potency entry was “inactive”.

For the molecule `Cc1ccc(Cn2c(CCCNC(=O)C3CCCCC3)nc3ccccc32)cc1`, the Potency entry is “inactive”.

On to `COCC(=O)N1CCC2(CCCN(c3ccccc3)C2)CC1`, for which the Potency result was “inactive”.

For the molecule `O=C(CSc1nnc(Nc2ccccc2)s1)Nc1cccnc1Cl`, the Potency result was “inactive”.

For the molecule `O=c1n(Cc2cccc(C(F)(F)F)c2)c2ccccc2c2nc(-c3ccccc3)nn12`, the Potency entry is “inactive”.

On to `Cc1cccc(NC(=O)/C=C/c2ccc3c(c2)OCO3)n1`, for which the Potency is 2.24 µM (active).

With `Cc1nn(Cc2ccccc2)c(Cl)c1C(=O)OC1CCOC1=O` (configuration not stated), the Potency result was “inactive”.

As for `O=C(NCCc1ccccc1)c1ccc(NC2=NC3CS(=O)(=O)CC3S2)cc1` (configuration not stated), the Potency result is “inactive”.

In the case of `Cn1c(=O)c2c(nc(NCCc3ccccc3)n2Cc2ccccc2Br)n(C)c1=O`, the Potency result was “inactive”.

In the case of `COc1ccc(NC(=O)CCc2nnc3n(CC(C)C)c(=O)c4ccccc4n23)cc1OC`, the Potency entry was “inactive”.

In the case of `COc1ccc(N2CCN(C(=O)CSc3ncnc4c3cnn4-c3ccc(OC)cc3)CC2)cc1`, the Potency result is “inactive”.

`Cc1c(NC(=O)c2cc(-c3ccc(Br)cc3)on2)c(=O)n(-c2ccccc2)n1C`: the Potency result is “inactive”.

As to `COc1cccc(OCC(=O)NNC(=O)c2cnccn2)c1`, the Potency entry was “inactive”.

Consider `COc1cccc(-c2nc3cc(C)ccc3o2)c1`, for which the Potency is 11.2 µM (active).

With `COc1ccc(C/C(C)=N/NC(=O)c2cc(C)oc2C)cc1`, the Potency entry was “inactive”.

`c1csc(-c2nc(-c3ccncc3)no2)c1`: the Potency is 15.8 µM (active).

Consider `O=C(CSc1nnc(-c2ccc([N+](=O)[O-])cc2)o1)Nc1ccccn1`, for which the Potency was 3.16 µM (active).

With `CCn1nnnc1SCC(=O)c1ccc(C)cc1C`, the Potency was 2.82 µM (active).

Take `CSCCC(Nc1nc2ccccc2s1)C(=O)O` (configuration not stated): the Potency entry was “inactive”.

For `CC(C)(C)NC(=O)CSc1nc(-c2ccc(F)cc2)cc(C(F)(F)F)n1`, the Potency entry was “inactive”.

For `CCCCC12CN3CC(C)(CN(C1)C3c1ccc(O)c(OC)c1)C2=O` (configuration not stated), the Potency result is “inactive”.
